These results are taken from PubChem BioAssay AID720706 (Broad Institute, 2013).

Out of some 350,000 compounds screened, about 5,500 (1.6%) were called active. The sample holds actives, similar compounds and a random draw of the others, so the mix is not that of the screen.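 How the source made its calls: active means significant combined selectivity score with lowered wild-type GFP, culture density cut under 30%, mutant RFP and density less affected; inactive means any of these conditions unmet.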

This experiment is described as follows: reduced GFP signal of wild-type E. coli, primary screen, bacterial rRNA inhibitor project, GFP/RFP fluorescence, OD600, single point (AID 720706). To be noted: E. coli WT GFP vs humanized-ribosome RFP mutants, 24 h; GFP signal change (wild-type ribosome): stronger effect = lower value, DMSO median 0, no signal -100; OD600 change: measured here: OD600 growth, DMSO median 0, no signal -100; RFP signal change: measured here: RFP humanized mutant strains, DMSO median 0, no signal -100, concentration not given here.
On to `CCC(O)C1CCN(Cc2cn(-c3ccc(OC)cc3)nc2-c2cccc(F)c2)CC1` (stereo not drawn), for which the GFP signal change (wild-type ribosome) is -12.5% (inactive), the OD600 change is -11% and the RFP signal change was 3.52%.
In the case of `COc1ccccc1C(=O)NCCC(=O)NCC(c1ccco1)N1CCCCC1` (stereo not drawn), the GFP signal change (wild-type ribosome) is 3.93% (inactive), the OD600 change is 11.1% and the RFP signal change is 2.81%.
For `O=C(c1cccc(S(=O)(=O)N2CCCCCC2)c1)N1CCN(Cc2ccccc2)CC1` the same measures were -2.42% (inactive), -10.1% and 4.63%.
With `O=C(C[C@@H]1CC[C@@H](NC(=O)Nc2ccc(F)cc2)[C@H](CO)O1)NCCN1CCCC1`, the GFP signal change (wild-type ribosome) was 0.52% (inactive), the OD600 change worked out at 4.7% and the RFP signal change was found to be -1.57%.
In the same order, the values of `Cc1cccc(NC(=O)Nc2ccc3c(c2)OCO3)n1` are 0.76% (inactive), 7.09% and -5.02%.
In the same order, the values of `CCOc1cc(/C=C2\SC(N3CCCCC3)=NC2=O)ccc1O` are -19.3% (inactive), -20.3% and 8.23%.
In the same order, the values of `Cc1ccc2c(N)c(C(=O)c3ccccc3)sc2n1` are -33.7% (active), -0.632% and -10.4%.
Consider `O=C(Cc1ccc(Cl)cc1)NC(=S)Nc1ccccc1O`, for which the GFP signal change (wild-type ribosome) is 6.71% (inactive), the OD600 change is -1.88% and the RFP signal change is 5.02%.
As for `O=S(=O)(NCCc1csc(-c2ccccc2)n1)c1cccnc1`, the GFP signal change (wild-type ribosome) is -11.8% (inactive), the OD600 change is -3.96% and the RFP signal change amounted to 1.22%.
In the case of `COc1ccc(-n2c(SCC(=O)NCc3ccco3)nnc2-c2c[nH]c3ccccc23)cc1`, the GFP signal change (wild-type ribosome) was -0.435% (inactive), the OD600 change came to -16.1% and the RFP signal change was 3.4%.
Turning to `O=S1(=O)CC(N2CCN(Cc3ccccc3F)CC2)CN1Cc1cn(Cc2cccc(C(F)(F)F)c2)nn1` (stereo not drawn), the GFP signal change (wild-type ribosome) was -29.5% (active), the OD600 change is -22.9% and the RFP signal change is -2.53%.
For `COc1ccc2c3c(n(C)c2c1)[C@H](CO)N(Cc1cccnc1)CC31CCN(Cc2cccnc2)CC1` the same measures were -3.41% (inactive), 7.26% and 0.685%.
For `CCN(CC)C(=O)C(=O)c1cn(CC(=O)NCc2ccc3c(c2)OCO3)c2ccccc12` the same measures were 10.3% (inactive), -1.1% and 3.71%.
Turning to `COCC#Cc1cnc2c(c1)C(=O)N([C@H](C)CO)C[C@@H](C)[C@@H](CN(C)Cc1ccccc1F)O2`, the GFP signal change (wild-type ribosome) was 4.01% (inactive), the OD600 change is 9.71% and the RFP signal change was -0.92%.
Turning to `COc1ccc(Cl)cc1NC(=O)NCC1CCN(Cc2ccccc2F)CC1`, the GFP signal change (wild-type ribosome) was -5.44% (inactive), the OD600 change was -28.5% and the RFP signal change was 37.7%.
For `C[C@H](NC(=O)[C@H]1N[C@H]2c3ccc(-c4ccc(C(=O)N(C)C)cc4)c(=O)n3C[C@H]2[C@@H]1CO)c1ccccc1` the same measures were 1.87% (inactive), 7.26% and -1.73%.
As for `COc1ccc2c3c(n(C)c2c1)[C@H](CO)N(C(=O)Cc1ccccc1)CC31CCN(C)CC1`, the GFP signal change (wild-type ribosome) is 4.41% (inactive), the OD600 change is 5.73% and the RFP signal change was found to be -1.31%.
On to `CN1C[C@@H]2[C@H](c3ccccc31)[C@@H](CO)N2C(=O)Nc1ccccc1`, for which the GFP signal change (wild-type ribosome) was -1.61% (inactive), the OD600 change came out at -4.19% and the RFP signal change came out at -0.289%.
As to `COc1ccc(-c2ccc([C@@H]3[C@@H](CO)N4C(=O)CN(Cc5ccccc5)C[C@@H]34)cc2)cc1`, the GFP signal change (wild-type ribosome) is 0.0065% (inactive), the OD600 change was determined as -2.91% and the RFP signal change was 0.737%.
In the case of `C=CCNC(=S)N1CCc2[nH]c3ccccc3c2C1`, the GFP signal change (wild-type ribosome) was 1.71% (inactive), the OD600 change was -2.66% and the RFP signal change turned out to be 1.19%.
In the same order, the values of `Cc1nn(-c2ccccc2)c(Cl)c1/C=C/C(=O)c1ccc(O)cc1` are -25.9% (active), -19.6% and -0.656%.
As for `CCCNC(=O)N1CC2(CN(C(=O)C3CCCCC3)C2)c2c([nH]c3cc(OC)ccc23)[C@@H]1CO`, the GFP signal change (wild-type ribosome) is -0.587% (inactive), the OD600 change was -2.63% and the RFP signal change amounted to -0.961%.
For `COCC(=O)N1CC(=O)N2[C@@H](CO)[C@@H](c3ccc(C#CC(C)C)cc3)[C@@H]2C1`, the GFP signal change (wild-type ribosome) is -0.482% (inactive), the OD600 change was found to be 2.33% and the RFP signal change was found to be -1.33%.
Consider `O=c1[nH]n2c(-c3ccccc3)nc(O)c2c2ccccc12`, for which the GFP signal change (wild-type ribosome) is -31.6% (active), the OD600 change was -7.74% and the RFP signal change was 0.585%.
In the same order, the values of `CC(=O)C(CC(=O)N1CCCC1)C(=O)Nc1ccc(Cl)cc1` (stereo not drawn) are 1.69% (inactive), 9.42% and 0.378%.
On to `CCCN(C)C[C@@H]1OCCCC[C@@H](C)Oc2ccc(NC(=O)CCCN(C)C)cc2C(=O)N([C@H](C)CO)C[C@@H]1C`, for which the GFP signal change (wild-type ribosome) was -2.58% (inactive), the OD600 change is 6.85% and the RFP signal change was determined as -0.525%.
Consider `Cc1cc(-c2ccc(C)c(S(=O)(=O)NC(C)Cc3ccco3)c2)on1` (stereo not drawn), for which the GFP signal change (wild-type ribosome) is -34.9% (active), the OD600 change was -21.1% and the RFP signal change was 0.997%.
With `CNC[C@@H]1Oc2c(NC(=O)Nc3ccc(F)cc3)cccc2C(=O)N([C@@H](C)CO)C[C@@H]1C`, the GFP signal change (wild-type ribosome) is 0.51% (inactive), the OD600 change is 5.77% and the RFP signal change stood at -0.32%.
For `COc1ccc2oc(C(=O)NCC(Cc3ccccc3)N(C)C)c(C)c2c1` (stereo not drawn) the same measures were 0.609% (inactive), -7.21% and 3.26%.
Regarding `CCN(CC)CCN(C(=O)c1ccc2c(c1)CCCC2)c1nc2c(OC)cccc2s1`, the GFP signal change (wild-type ribosome) was -52.2% (inactive), the OD600 change was -75.4% and the RFP signal change is -16.6%.
In the same order, the values of `COc1ccccc1CNC(=O)C[C@@H]1C[C@H]2c3cc(NC(=O)CN(C)C)ccc3O[C@H]2[C@@H](CO)O1` are 0.305% (inactive), -4.08% and -3.75%.
